Outcome and AC50 data for 3 molecules are collected here from PubChem BioAssay (EPA / NIEHS).

One may read the AC50 as the midpoint of the concentration-response curve, whichever way the signal moves.

Conditions in all cases: mRNA level, 48 h; actives raise or lower the signal
Read-out in test [1]: ATP-citrate lyase (ACLY), ACLY (gene 47)
Nature of the test: LTEA_HepaRG_ACLY: Life Technologies and Expression Analysis (LTEA) Assay for ATP-citrate lyase (ACLY) using HepaRG (AID 2283466). The method, boiled down:
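Differentiated human HepaRG cells in serum-free induction medium exposed 48 h, in duplicate, to eight half-log concentrations from 100 uM top in 0.5% DMSO; ACLY mRNA measured by qRT-PCR, normalized to ACTB, GAPDH, POLR2A, fitted bidirectionally versus DMSO.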

Read-out in test [2]: Peroxisomal acyl-coenzyme A oxidase 1 (ACOX1) gene, ACOX1 (gene 51)
Nature of the test: LTEA_HepaRG_ACOX1: Life Technologies and Expression Analysis (LTEA) Assay for Peroxisomal acyl-coenzyme A oxidase 1 (ACOX1) gene using HepaRG (AID 2283467). Put shortly: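 Differentiated human HepaRG cells were exposed in duplicate for 48 h in serum-free induction medium to eight half-log concentrations up to 100 uM in 0.5% DMSO. ACOX1 mRNA was then quantified by TaqMan qRT-PCR, normalized to ACTB, GAPDH and POLR2A.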

Read-out in test [3]: Alkaline Phosphatase, Placental (ALPP) gene, ALPP (gene 250)
Nature of the test: LTEA_HepaRG_ALPP: Life Technologies and Expression Analysis (LTEA) Assay for Alkaline Phosphatase, Placental (ALPP) gene using HepaRG (AID 2283468). Put shortly:
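Expression of ALPP was quantified by qRT-PCR against three housekeeping genes in human HepaRG cultures treated for 48 h with an eight-point concentration series up to 100 uM. Activity in either direction was fitted relative to 0.5% DMSO.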

Read-out in test [4]: Bcl-2 (BAD) gene, BAD (gene 572)
Nature of the test: LTEA_HepaRG_BAD: Life Technologies and Expression Analysis (LTEA) Assay for Bcl-2 (BAD) gene using HepaRG (AID 2283469). Put shortly: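 Differentiated human HepaRG cells in serum-free induction medium were exposed in duplicate for 48 h to eight concentrations (top 100 uM, half-log steps, 0.5% DMSO). BAD mRNA was quantified by qRT-PCR normalised to ACTB, GAPDH and POLR2A, with bidirectional fitting versus DMSO.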

Read-out in test [5]: Bcl-2 (BAX) gene, BAX (gene 581)
Nature of the test: LTEA_HepaRG_BAX: Life Technologies and Expression Analysis (LTEA) Assay for Bcl-2 (BAX) gene using HepaRG (AID 2283470). Put shortly: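 Differentiated human HepaRG cells, plated 48 h then switched to serum-free induction medium, were exposed 48 h to 8 half-log concentrations up to 100 uM in 0.5% DMSO; BAX mRNA measured by qRT-PCR, normalized to ACTB, GAPDH, POLR2A.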

Read-out in test [6]: adenosine kinase (ADK) gene, ADK (gene 132)
Nature of the test: LTEA_HepaRG_ADK: Life Technologies and Expression Analysis (LTEA) Assay for adenosine kinase (ADK) gene using HepaRG (AID 2283471). Put shortly: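 HepaRG (human liver), 48 h chemical exposure, 8-pt half-log series, top 100 uM, 0.5% DMSO vehicle. Readout: ADK mRNA by qRT-PCR vs housekeeping genes; bidirectional curve fit relative to DMSO baseline.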

Read-out in test [7]: Alpha-fetoprotein (AFP) gene, AFP (gene 174)
Nature of the test: LTEA_HepaRG_AFP: Life Technologies and Expression Analysis (LTEA) Assay for Alpha-fetoprotein (AFP) gene using HepaRG (AID 2283472). Put shortly:
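Human HepaRG cells plated 48 h, then switched to serum-free induction medium and exposed in duplicate for 48 h to 8-point half-log series from 100 uM in 0.5% DMSO. AFP mRNA by qRT-PCR, normalized to ACTB, GAPDH, POLR2A; bidirectional fit versus DMSO.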

Read-out in a further test: BCL2L11 (gene 10018)
Nature of the test: LTEA_HepaRG_BCL2L11: Life Technologies and Expression Analysis (LTEA) Assay for Bcl-2 (BCL2L11) gene using HepaRG (AID 2283473). Put shortly:
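Cells were plated, cultured 48 h, switched to serum-free induction medium, then dosed in duplicate for 48 h at eight half-log concentrations up to 100 uM. Lysates underwent RNA isolation and TaqMan qRT-PCR; gain or loss versus DMSO was fitted.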

Read-out in test [8]: Apolipoprotein A-V (APOA5) gene, APOA5 (gene 116519)
Nature of the test: LTEA_HepaRG_APOA5: Life Technologies and Expression Analysis (LTEA) Assay for Apolipoprotein A-V (APOA5) gene using HepaRG (AID 2283474). Put shortly: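 Human liver HepaRG cells are treated 48 h with test chemicals (100 uM top, half-log dilutions, 0.5% DMSO). APOA5 mRNA induction or loss is measured by qRT-PCR relative to vehicle.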

Read-out in test [9]: Apoptosis regulator Bcl-2 (Homo sapiens) (UniProt P10415)
Nature of the test: LTEA_HepaRG_BCL2: Life Technologies and Expression Analysis (LTEA) Assay for Bcl-2 gene using HepaRG (AID 2283475). The method, boiled down:
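Differentiated HepaRG cells in serum-free induction medium were exposed for 48 h to eight half-log concentrations up to 100 uM in 0.5% DMSO, in duplicate. BCL2 mRNA was quantified by TaqMan qRT-PCR normalised to ACTB, GAPDH and POLR2A, with bidirectional fitting versus DMSO.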

Read-out in test [10]: Bcl-2 (BID) gene, BID (gene 637)
Nature of the test: LTEA_HepaRG_BID: Life Technologies and Expression Analysis (LTEA) Assay for Bcl-2 (BID) gene using HepaRG (AID 2283476). The method, boiled down: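 Differentiated HepaRG cells in serum-free induction medium were exposed in duplicate for 48 h to eight half-log concentrations up to 100 uM in 0.5% DMSO. BID mRNA was quantified by qRT-PCR, normalized to ACTB, GAPDH and POLR2A.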

Read-out in the next test: Caspase-3 (Homo sapiens) (UniProt P42574)
Nature of the test: LTEA_HepaRG_CASP3: Life Technologies and Expression Analysis (LTEA) Assay for cysteine-aspartic acid protease (CASP3) using HepaRG (AID 2283477). Put shortly:
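In HepaRG liver cells dosed for 48 h at up to 100 uM (eight-point, duplicate), CASP3 expression changes are scored by qRT-PCR. Activity is fitted in both directions with 0.5% DMSO as baseline.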

Read-out in test [11]: Cytochrome P450 (CYP24A1), CYP24A1 (gene 1591)
Nature of the test: LTEA_HepaRG_CYP24A1: Life Technologies and Expression Analysis (LTEA) Assay for Cytochrome P450 (CYP24A1) using HepaRG (AID 2283478). The method, boiled down: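 Human liver HepaRG cultures receive each chemical for 48 h across an eight-point half-log series topping at 100 uM in 0.5% DMSO. Induction or suppression of CYP24A1 mRNA is scored relative to vehicle after housekeeping-gene normalization.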

Read-out in test [12]: Cytochrome P450 (CYP1A2), CYP1A2 (gene 1544)
Nature of the test: LTEA_HepaRG_CYP1A2: Life Technologies and Expression Analysis (LTEA) Assay for Cytochrome P450 (CYP1A2) using HepaRG (AID 2283479). The method, boiled down:
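Assesses CYP1A2 mRNA in human HepaRG liver cells after 48 h chemical exposure at up to 100 uM. Values come from qRT-PCR with bidirectional curve fitting relative to DMSO.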

Read-out in test [13]: cysteine-aspartic acid protease (CASP8), CASP8 (gene 841)
Nature of the test: LTEA_HepaRG_CASP8: Life Technologies and Expression Analysis (LTEA) Assay for cysteine-aspartic acid protease (CASP8) using HepaRG (AID 2283480). The method, boiled down: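 Differentiated human HepaRG cells, plated 48 h then switched to serum-free induction medium, were exposed in duplicate for 48 h to 8 half-log concentrations up to 100 uM in 0.5% DMSO. CASP8 mRNA was quantified by qRT-PCR, normalized to ACTB/GAPDH/POLR2A.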

Read-out in test [14]: Cytochrome P450 (CYP2B6), CYP2B6 (gene 1555)
Nature of the test: LTEA_HepaRG_CYP2B6: Life Technologies and Expression Analysis (LTEA) Assay for Cytochrome P450 (CYP2B6) using HepaRG (AID 2283481). Put shortly: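 Using 48 h treatment of HepaRG cells in serum-free induction medium, concentrations spanned half-log steps from 100 uM in 0.5% DMSO vehicle. CYP2B6 mRNA induction or loss is scored by qRT-PCR against DMSO.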

Read-out in test [15]: Cytochrome P450 2C19 (Homo sapiens) (UniProt P33261)
Nature of the test: LTEA_HepaRG_CYP2C19: Life Technologies and Expression Analysis (LTEA) Assay for CYP2C19 using HepaRG (AID 2283482). The method, boiled down:
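Human HepaRG liver cells received test chemicals for 48 h (highest 100 uM, half-log dilutions in 0.5% DMSO). CYP2C19 mRNA induction or loss is read by multiplexed qRT-PCR and fitted in both directions versus vehicle.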

Read-out in another test: CYP2C8 (gene 1558)
Nature of the test: LTEA_HepaRG_CYP2C8: Life Technologies and Expression Analysis (LTEA) Assay for CYP2C8 using HepaRG (AID 2283483). The method, boiled down:
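Differentiated human HepaRG cells were exposed for 48 h in serum-free induction medium to eight half-log concentrations up to 100 uM in 0.5% DMSO, in duplicate. CYP2C8 mRNA was measured by TaqMan qRT-PCR, normalized to ACTB, GAPDH and POLR2A, and fitted bidirectionally against DMSO.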

Read-out in the next test: CYP2E1 (gene 1571)
Nature of the test: LTEA_HepaRG_CYP2E1: Life Technologies and Expression Analysis (LTEA) Assay for CYP2E1 using HepaRG (AID 2283485). Put shortly:
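HepaRG cells in serum-free induction medium exposed 48 h to test chemicals, 8 half-log concentrations up to 100 uM in 0.5% DMSO, duplicate. CYP2E1 mRNA by qRT-PCR, normalized to ACTB, GAPDH, POLR2A; bidirectional fit versus DMSO.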

Read-out in a further test: CYP2C9 (gene 1559)
Nature of the test: LTEA_HepaRG_CYP2C9: Life Technologies and Expression Analysis (LTEA) Assay for CYP2C9 using HepaRG (AID 2283484). The method, boiled down:
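Differentiated human HepaRG cells were exposed 48 h in serum-free induction medium to eight half-log concentrations up to 100 uM in 0.5% DMSO. CYP2C9 mRNA was measured by qRT-PCR, normalized to ACTB, GAPDH and POLR2A, and fitted bidirectionally against DMSO.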

Activity calls are given as the source filed them. The calls were made as follows: active = hit-call score of the fitted dose curve at least 0.9, where 1 is the maximum; inactive = score below 0.9.

Sequence of Apoptosis regulator Bcl-2 (Homo sapiens) (P10415 whole entry, looked up): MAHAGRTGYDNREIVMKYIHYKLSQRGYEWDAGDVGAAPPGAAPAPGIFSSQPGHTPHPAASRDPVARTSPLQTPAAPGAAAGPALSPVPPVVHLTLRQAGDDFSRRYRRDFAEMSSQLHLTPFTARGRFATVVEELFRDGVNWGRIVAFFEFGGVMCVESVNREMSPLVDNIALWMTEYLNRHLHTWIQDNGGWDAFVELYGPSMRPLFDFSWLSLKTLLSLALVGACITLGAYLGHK
Sequence of Caspase-3 (Homo sapiens) (P42574 whole entry, looked up): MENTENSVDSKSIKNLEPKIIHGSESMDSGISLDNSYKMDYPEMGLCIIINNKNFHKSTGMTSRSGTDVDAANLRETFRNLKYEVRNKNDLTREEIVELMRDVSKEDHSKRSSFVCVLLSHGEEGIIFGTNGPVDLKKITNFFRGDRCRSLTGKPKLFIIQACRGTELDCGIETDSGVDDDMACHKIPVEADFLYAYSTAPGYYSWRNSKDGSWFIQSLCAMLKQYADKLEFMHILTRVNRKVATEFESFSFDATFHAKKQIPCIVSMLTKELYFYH
Sequence of Cytochrome P450 2C19 (Homo sapiens) (P33261 whole entry, looked up): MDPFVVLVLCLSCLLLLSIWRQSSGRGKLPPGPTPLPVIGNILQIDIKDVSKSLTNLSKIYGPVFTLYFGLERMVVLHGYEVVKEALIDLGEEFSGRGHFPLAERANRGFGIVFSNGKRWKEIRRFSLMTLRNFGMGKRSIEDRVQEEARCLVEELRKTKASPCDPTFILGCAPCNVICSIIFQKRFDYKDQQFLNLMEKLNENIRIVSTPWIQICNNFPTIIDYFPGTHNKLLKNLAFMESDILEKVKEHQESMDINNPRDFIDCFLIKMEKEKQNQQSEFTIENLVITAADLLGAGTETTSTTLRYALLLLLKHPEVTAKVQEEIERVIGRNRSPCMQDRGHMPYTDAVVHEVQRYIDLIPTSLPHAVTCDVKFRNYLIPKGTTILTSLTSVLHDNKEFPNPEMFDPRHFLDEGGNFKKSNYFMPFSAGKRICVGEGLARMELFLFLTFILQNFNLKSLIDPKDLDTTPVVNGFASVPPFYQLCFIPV

In the case of `O=C(NC(=O)c1cc(F)c(F)cc1Cl)Nc1cc(F)ccc1N1CCC(C(=O)O)CC1`, the molecule was called inactive in test [1], in [2], in [3], in test [4], in test [5] and in test [6]. The call (in [7]; in the test with BCL2L11 (gene 10018); in test [8]; in [9]; in test [10]; with Caspase-3 (Homo sapiens)) was inactive. The call (in test [11]; in test [12]; in test [13]; in test [14]; in [15]; with CYP2C8 (gene 1558)) was inactive. Also, the AC50 with CYP2E1 (gene 1571) is 10.3 µM (active).

In the case of `CCOCCOC(C)=O`, the outcome in test [1], in [2], in test [3], in test [4], in test [5] and in test [6] was inactive. In addition, the outcome (in [7]; with BCL2L11 (gene 10018); in test [8]; in test [9]; in [10]; in the test with Caspase-3 (Homo sapiens)) was inactive. Besides, the molecule was classed as inactive (in [11]; in test [12]; in test [13]; in [15]; in the test with CYP2C8 (gene 1558); in the test with CYP2E1 (gene 1571)). Also, the AC50 in [14] is 20.3 µM (active).

For `C=CC(N)=O`, the molecule was classed as inactive in test [1], in [2], in [3], in test [4], in test [5] and in [6]. The call (in test [7]; with BCL2L11 (gene 10018); in test [8]; in test [9]; in test [10]; with Caspase-3 (Homo sapiens)) was inactive. Besides, the molecule was called inactive (in test [11]; in test [12]; in test [13]; in test [14]; in the test with CYP2C8 (gene 1558); in the test with CYP2C9 (gene 1559)). The molecule was classed as inactive in the test with CYP2E1 (gene 1571).
